The values below come from PubChem BioAssay AID1445 (SRMLSC, 2008).

In all, about 220,000 compounds went through this assay and about 910 (0.41%) were called active. Shown is part of a subset that was picked to be rich in actives. Potency and affinity values are given separately. A number with no mark means an inactive call.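 How the source made its calls: active means primary inhibition above the hit cutoff, then over 50% inhibition at one or more dose response concentrations (cut at about 23% in these data, passing the limit was not always enough); inconclusive means conflicting primary data, or primary hits not chosen for dose response; inactive means low primary inhibition, or under 50% at every dose.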

The assay deals with Aminopeptidase N (Plasmodium falciparum (isolate 3D7)) (UniProt O96935). Kind of assay: malaria alanyl aminopeptidase activity blockers – biochemical, fluorogenic H-Leu-NHMec substrate, 1536-well (AID 1445).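 Further: plate controls were DMSO full reaction for no effect and no enzyme background for full effect.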 The note with it: recombinant M1AAP, H-Leu-NHMec fluorogenic kinetic assay; at 30 µM, hits give high values unless noted.
Chain of Aminopeptidase N (Plasmodium falciparum (isolate 3D7)) (O96935 whole entry, looked up): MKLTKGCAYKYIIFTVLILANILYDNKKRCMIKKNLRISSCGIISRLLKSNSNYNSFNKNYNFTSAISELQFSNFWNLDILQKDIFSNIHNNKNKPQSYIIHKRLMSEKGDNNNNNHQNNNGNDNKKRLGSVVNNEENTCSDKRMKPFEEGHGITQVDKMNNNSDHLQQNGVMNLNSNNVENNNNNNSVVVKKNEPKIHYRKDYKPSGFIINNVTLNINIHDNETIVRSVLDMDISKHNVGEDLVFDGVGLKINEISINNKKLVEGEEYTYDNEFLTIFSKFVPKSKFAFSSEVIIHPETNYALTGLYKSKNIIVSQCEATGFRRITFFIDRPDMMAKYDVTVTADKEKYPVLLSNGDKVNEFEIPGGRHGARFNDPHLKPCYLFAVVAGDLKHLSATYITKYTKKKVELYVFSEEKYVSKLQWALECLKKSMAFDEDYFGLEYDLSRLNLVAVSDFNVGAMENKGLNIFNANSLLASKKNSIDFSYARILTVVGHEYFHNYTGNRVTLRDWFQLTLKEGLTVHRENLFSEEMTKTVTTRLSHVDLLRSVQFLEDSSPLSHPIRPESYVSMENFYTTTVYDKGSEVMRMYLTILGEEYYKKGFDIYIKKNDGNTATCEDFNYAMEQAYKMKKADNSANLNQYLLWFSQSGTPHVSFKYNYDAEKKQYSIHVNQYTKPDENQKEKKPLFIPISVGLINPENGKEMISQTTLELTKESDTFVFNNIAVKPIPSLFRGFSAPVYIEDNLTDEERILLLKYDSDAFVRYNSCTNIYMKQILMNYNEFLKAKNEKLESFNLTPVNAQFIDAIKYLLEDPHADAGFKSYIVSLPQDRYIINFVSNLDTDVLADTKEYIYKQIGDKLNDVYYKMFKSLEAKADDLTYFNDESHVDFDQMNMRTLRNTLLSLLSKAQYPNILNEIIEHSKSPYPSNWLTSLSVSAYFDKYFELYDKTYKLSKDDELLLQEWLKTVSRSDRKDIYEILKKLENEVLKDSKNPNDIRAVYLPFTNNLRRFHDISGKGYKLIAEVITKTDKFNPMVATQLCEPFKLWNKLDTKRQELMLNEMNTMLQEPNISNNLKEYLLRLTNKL
Usually inhibition stands for the relative decrease from the control value, in per cent. For the compound `O=C(C1CCC1)N1CCN(Cc2ccccc2)CC1`, the inhibition was 7.01%. Turning to `O=c1c(-c2ccc3c(c2)OCCO3)c(C(F)(F)F)oc2cc(O)cc(O)c12`, the inhibition is 24.6% (active).

On to `COc1cc(/C=C2\SC(c3ccc(C)cc3)=NC2=O)ccc1O`, for which the inhibition is 9.74%. With `CC(C)C(=O)N1CCC(CN=CC2=C(O)CC(C)(C)CC2=O)CC1`, the inhibition is 6.11%. On to `COc1ccc(C(=O)O/N=C(\N)Cc2ccc([N+](=O)[O-])cc2)c(OC)c1`, for which the inhibition is 5.06%. `Cc1cccc(C)c1OCC(=O)NCc1nnc(SCC(=O)NC2CCCCC2C)n1C` (stereo not given): the inhibition is 24.1% (active). For `CCOc1ccc(NC(=O)CN(C)C(=O)C2CCCC2)cc1OCC` the value was 8.15%; for `CCOC(=O)c1[nH]c2c(c1C)C(=O)CC(c1ccco1)C2` (stereo not given), 15.3%. Turning to `Cc1cccc(-n2ccnc2SCC(=O)Nc2ccc3c(c2)OCCO3)c1`, the inhibition was 3.89%.

For the compound `COc1ccc(S(=O)(=O)Nc2nncs2)cc1`, the inhibition is -0.42%. As to `CCOC(=O)CC1C(=O)NCCN1S(=O)(=O)c1ccc(OC)cc1` (stereo not given), the inhibition is -8.28%. Regarding `Cc1c(C)c2ccc(Oc3ccc([N+](=O)[O-])cc3C(F)(F)F)c(C)c2oc1=O`, the inhibition is 6.61%. Turning to `O=C(COc1ccc(Cl)cc1)NNC(=O)C(=O)N1CCCCC1`, the inhibition is 32.2%. With `CCOC(=O)c1cccc(Nc2ncnc3ccccc23)c1`, the inhibition is 6.34%.

Consider `COc1cc(CCC(=O)OCC(=O)Nc2c(C)cccc2C(C)C)cc(OC)c1OC`, for which the inhibition was -0.28%. Turning to `O=C(N/N=C/c1cc(Br)ccc1O)Nc1ccccc1`, the inhibition is 2.93%. On to `COc1cccc2c(=O)c3cccc(N)c3[nH]c12`, for which the inhibition was 17.7%.

In the case of `Cc1ccc(-c2cc(N)n(Cc3ccc(Cl)cc3)n2)cc1`, the inhibition was 12.9%.

`COc1ccc(O)c(C(=O)c2cc(C#N)c(=O)n(-c3ccc(Cl)cc3)c2)c1`: the inhibition was 4.39%.

Consider `N#Cc1nc(Cc2cccc3ccccc23)oc1NCCCN1CCOCC1`, for which the inhibition is 6.12%. In the case of `Cc1cccc(S(=O)(=O)c2c(N)n(Cc3ccco3)c3nc4ccccc4nc23)c1`, the inhibition is 20.6%. Regarding `O=C(NCCn1ccc2ccccc21)c1ccc(S(=O)(=O)N2CCOCC2)cc1`, the inhibition was 8.48%. For the compound `NS(=O)(=O)c1ccc(CCNC(=O)c2ccc(Cn3c(=O)[nH]c4ccccc4c3=O)cc2)cc1`, the inhibition was 4.04%. Regarding `CCCC(c1nnnn1CC1CCCO1)N1CCN(c2ccccc2)CC1` (stereo not given), the inhibition is 7.5%.

On to `Cc1ccccc1OCCCC(=O)Nc1ccccc1C(F)(F)F`, for which the inhibition was -2.79%. For `O=C(/C=C/c1ccccc1Cl)N(Cc1ccccc1)C1CCS(=O)(=O)C1` (stereo not given), the inhibition was 0.49%. As to `CCC(=O)NC(=S)Nc1c(C)cc(Br)cc1C`, the inhibition was 0.48%.

As for `O=C(O)CCCC(=O)N1N=C(c2ccccc2)CC1c1cccs1` (stereo not given), the inhibition is -2.7%. Take `COc1ccc(S(=O)(=O)NCc2cc(-c3ccccc3Cl)no2)cc1`: the inhibition was 1.55%. As for `Cc1ccc(NC(=O)Nc2cccs2)cc1`, the inhibition was 9.98%.
